Compound activity from PubChem BioAssay.
MITF inh: blocks human microphthalmia-associated transcription factor. hit rate 0.91% among 650,000. inhibition, % at 2.6 µM. O75030. AlphaScreen MITF homodimerization, bead proximity signal; in the data active = inhibition above about 50%
TEAD-YAP block: TEAD-YAP interaction inhibition; HEK-TIYL cells, TEAD-Gal4/YAP UAS-luciferase luminescence; inhibition, % at 9.12 µM; hit rate 1.4% among 640,000; in the data active = inhibition above about 32%
GPR151 activ: activates the human receptor GPR151; Q8TDV0; activation, % at 11.2 µM; PathHunter beta-arrestin GPR151 cells, luminescence; hit rate 1% among 650,000; in the data active = activation above about 4.9%
FBW7 act: human FBW7 E3 ligase activation, primary screen | Q969H0 | AlphaScreen FBW7–phospho-cyclin E peptide binding, activator screen | normalized activity (activation), % at 26.1 µM | hit rate 0.13% among 650,000; in the data active = normalized activity above about 1.9%;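 also: purified mutant Fbw7 with reduced substrate affinity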
GPR151 conf act: human GPR151 activation, confirmation screen; AID 1508609; GPR151 PathHunter beta-arrestin cells, luminescence, 90 min; % of EA-reagent control over plate median; 6,700 tested, under 10 active; shares compounds with GPR151 activ; activation, % at 11.2 µM;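 active = mean percent activation across replicates above the confirmation screen cutoff of 4.91%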
GPR119 ag: GPR119 activation, counter-screen for GPR151 activators | GPR119 PathHunter beta-arrestin cells, luminescence, 90 min; 0 = compound-well median, 100 = enzyme-acceptor control | activation, % at 11.2 µM | AID 1508611 | hit rate 0.3% among 6,700 | shares compounds with GPR151 activ;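 active = mean percent activation in the counterscreen above 29.09%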;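 also: counterscreen on off-target GPR119 to flag nonselective hits from the GPR151 activator screen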
Target sequence (Q8TDV5 whole entry, looked up): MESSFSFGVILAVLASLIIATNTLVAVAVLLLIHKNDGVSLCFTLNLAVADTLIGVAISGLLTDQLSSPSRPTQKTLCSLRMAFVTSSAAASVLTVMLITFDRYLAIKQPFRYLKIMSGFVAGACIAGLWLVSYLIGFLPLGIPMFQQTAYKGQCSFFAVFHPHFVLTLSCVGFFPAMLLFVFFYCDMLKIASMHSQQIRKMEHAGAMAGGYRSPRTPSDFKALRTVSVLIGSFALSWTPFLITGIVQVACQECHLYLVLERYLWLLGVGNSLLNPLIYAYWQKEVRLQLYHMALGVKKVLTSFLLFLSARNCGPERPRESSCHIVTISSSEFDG
A number is an active result. Rows were chosen to be rich in hits. Some 3.5% of all compounds tested hit in one or more screens of this group.

For COc1nc(-c2ccccc2Cl)nc2ccccc12 the results were MITF inh inactive, TEAD-YAP block inactive, GPR151 activ 5.2, FBW7 act inactive, GPR151 conf act inactive and GPR119 ag inactive.
`CCOC(=O)COc1ccc(/C=C(\C#N)c2nn(-c3ccccc3)c(N)c2C#N)cc1OC` gave MITF inh inactive, TEAD-YAP block inactive, GPR151 activ inactive and FBW7 act inactive.
For COC(=O)c1ccccc1OCCCOc1ccc(C)cc1OC the results were MITF inh inactive, TEAD-YAP block inactive, GPR151 activ inactive and FBW7 act inactive.
CCC1CCCCN1S(=O)(=O)c1ccc(C(=O)Nc2nccs2)cc1 (configuration not stated) was read as MITF inh inactive, TEAD-YAP block inactive, GPR151 activ 5.1, FBW7 act inactive, GPR151 conf act inactive and GPR119 ag inactive.
O=C(Nc1ccc(S(=O)(=O)Nc2nccs2)cc1)c1ccc([N+](=O)[O-])cc1Cl was read as MITF inh inactive, TEAD-YAP block inactive, GPR151 activ 5.2, FBW7 act inactive, GPR151 conf act inactive and GPR119 ag inactive.
Cc1ccc(C(=O)CSc2nc(N)cc(=O)[nH]2)cc1C was read as MITF inh inactive, TEAD-YAP block inactive, GPR151 activ 5.9, FBW7 act inactive, GPR151 conf act inactive and GPR119 ag inactive.
CCc1ccc(C(=O)COC(=O)CCC(=O)Nc2ccc(OC)cc2)cc1 was read as MITF inh inactive, TEAD-YAP block inactive, GPR151 activ 6.5, FBW7 act inactive, GPR151 conf act inactive and GPR119 ag inactive.
CC(C)C(=O)N1CCN(c2ccc([N+](=O)[O-])cc2[N+](=O)[O-])CC1 was read as MITF inh inactive, TEAD-YAP block inactive, GPR151 activ inactive and FBW7 act inactive.
O=S(=O)(/C=C/c1ccccc1)N1CCCC(N2CCN(c3ccccc3)CC2)C1 (configuration not stated) was read as MITF inh inactive, TEAD-YAP block inactive, GPR151 activ 5.6, FBW7 act inactive, GPR151 conf act inactive and GPR119 ag inactive.
Screening O=C(Nc1ccc2[nH]ncc2c1)c1cccnc1OC1CCN(Cc2ccccc2)CC1 returned MITF inh inactive, TEAD-YAP block inactive, GPR151 activ inactive and FBW7 act inactive.
Screening O=C(Cn1cc(/C=N/N2C(=O)c3ccccc3C2=O)c2ccccc21)Nc1ccc(F)cc1 returned MITF inh inactive, TEAD-YAP block inactive, GPR151 activ 5.6, FBW7 act inactive, GPR151 conf act inactive and GPR119 ag inactive.
Screening c1ccc(CCCNc2ncc(-c3cnn(Cc4ccccc4)c3)n3ccnc23)cc1 returned MITF inh inactive, TEAD-YAP block inactive, GPR151 activ inactive and FBW7 act inactive.
`N#CC1=C(S)N(c2ccccc2)C(c2ccco2)NC1=O` (configuration not stated) gave MITF inh inactive, TEAD-YAP block inactive, GPR151 activ inactive and FBW7 act inactive.
Screening CCOc1ccc(/C=C(\C#N)c2[nH]nc(N)c2C#N)cc1OC returned MITF inh inactive, TEAD-YAP block inactive, GPR151 activ 5.6, FBW7 act inactive, GPR151 conf act inactive and GPR119 ag inactive.
`Cc1cccc(-c2nc(C)cc(NCCc3ccccn3)n2)c1` gave MITF inh inactive, TEAD-YAP block inactive, GPR151 activ 5.8, FBW7 act inactive, GPR151 conf act inactive and GPR119 ag inactive.
COc1cc(/C=C2\SC(=Nc3ccc(F)cc3)NC2=O)cc(OC)c1OC was read as MITF inh inactive, TEAD-YAP block inactive, GPR151 activ inactive and FBW7 act inactive.
Screening CC1=NN(c2ccc(Cl)cc2)C(=O)/C1=C\C=C1\N(C)c2ccccc2C1(C)C returned MITF inh inactive, TEAD-YAP block inactive, GPR151 activ inactive and FBW7 act inactive.
CCOC(=O)c1c(-c2ccc(C)cc2)csc1NC(=O)CN1CCOCC1 was read as MITF inh inactive, TEAD-YAP block inactive, GPR151 activ inactive and FBW7 act inactive.
For COc1ccc(/C(C)=N/NC(=O)C(C)Nc2ccccc2C)cc1 (configuration not stated) the results were MITF inh inactive, TEAD-YAP block inactive, GPR151 activ inactive and FBW7 act inactive.
Screening CC(=O)Nc1ccc(S(=O)(=O)N2CCCC(C)C2)cc1 (configuration not stated) returned MITF inh inactive, TEAD-YAP block inactive, GPR151 activ inactive and FBW7 act inactive.
`O=C(N/C(=C/c1ccc(Cl)cc1)C(=O)N1CCOCC1)c1ccccc1Br` gave MITF inh inactive, TEAD-YAP block inactive, GPR151 activ 6.3, FBW7 act inactive, GPR151 conf act inactive and GPR119 ag inactive.
Screening Cc1ccc(CN2CCN(C/C(Cl)=C/c3ccccc3)CC2CCO)o1 (configuration not stated) returned MITF inh inactive, TEAD-YAP block inactive, GPR151 activ 5.4, FBW7 act inactive, GPR151 conf act inactive and GPR119 ag inactive.
Screening Cc1ccccc1-n1c(=O)c2ccccc2n(Cc2cc(=O)n3ccccc3n2)c1=O returned MITF inh inactive, TEAD-YAP block inactive, GPR151 activ inactive and FBW7 act inactive.
`COc1ccc(NC(=O)Nc2ccc(F)cc2F)c([N+](=O)[O-])c1` gave MITF inh inactive, TEAD-YAP block inactive, GPR151 activ 5.0, FBW7 act inactive, GPR151 conf act inactive and GPR119 ag inactive.
For O=C(CNC(=O)c1cc(N2CCOCC2)ccn1)Nc1ccc(F)c(F)c1F the results were MITF inh inactive, TEAD-YAP block inactive, GPR151 activ 5.0, FBW7 act inactive, GPR151 conf act inactive and GPR119 ag inactive.
Screening O=C(NCc1ccc(Br)cc1)C1Cc2ccccc2CN1S(=O)(=O)c1ccc(F)cc1 (configuration not stated) returned MITF inh inactive, TEAD-YAP block inactive, GPR151 activ inactive and FBW7 act inactive.
`CC1(C)Cc2cccc(OCC(=O)NC3=NCCS3)c2O1` gave MITF inh inactive, TEAD-YAP block inactive, GPR151 activ 5.9, FBW7 act inactive, GPR151 conf act inactive and GPR119 ag inactive.
For CCc1ccc(NC(=O)c2cc(S(=O)(=O)N3CCOCC3)ccc2F)cc1 the results were MITF inh inactive, TEAD-YAP block inactive, GPR151 activ inactive and FBW7 act inactive.
For Cc1cccc(NC(=O)CCN2CCN(C/C=C/c3ccccc3)CC2)c1 the results were MITF inh inactive, TEAD-YAP block inactive, GPR151 activ 4.9, FBW7 act inactive, GPR151 conf act inactive and GPR119 ag inactive.
`O=C(CNC(=O)C1CCCCC1)NNC(=O)c1ccccc1Br` gave MITF inh inactive, TEAD-YAP block inactive, GPR151 activ 5.8, FBW7 act inactive, GPR151 conf act inactive and GPR119 ag inactive.
CN1CCC(N(C(=O)c2ccc(C(F)(F)F)cc2)C2CCN(C)CC2)CC1 was read as MITF inh inactive, TEAD-YAP block inactive, GPR151 activ 6.2, FBW7 act inactive, GPR151 conf act inactive and GPR119 ag inactive.
Screening CC(C)Oc1c(Cl)cc(C=O)cc1Cl returned MITF inh inactive, TEAD-YAP block inactive, GPR151 activ 6.8, FBW7 act inactive, GPR151 conf act inactive and GPR119 ag inactive.
